From PubChem BioAssay (NCI)
About 83,000 compounds went through this panel and 20% of them were active in at least one assay; those are over-represented in the sample as a whole.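 Plates (96-well) were seeded with cells, treated with compound at one concentration, and incubated for 48 hours before percent growth was determined.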 Values without a mark were called inactive. Active and inactive are the calls of the source. How the source made its calls: active means growth percent below 10; inactive means the rest.

The molecules below were run on COLO 205 colon (assay: NCI-60 one-dose screen, 48 h (100 = growth as untreated, 0 = no growth, -100 = all killed)). Details: 10 µM unless noted.

| SMILES | growth |
| --- | --- |
| CCOC(=O)c1ccccc1NC(c1ccccc1)c1ccc2cccnc2c1O (stereo not drawn) | 16.3% |
| O=S(=O)(NCCCNc1nccc(-c2c(-c3ccc(O)cc3)nc3sccn23)n1)c1ccc(F)cc1 | 1.03% (active) |
| C=CCc1cc(Cl)cc2c(OC(C)=O)c(C(C)=O)c(-c3ccccc3)nc12 | 108% |
| NC(=O)c1cccc(N2Cc3ccccc3OC3=C2C(=O)c2c(O)ccc(O)c2C3=O)c1 | -82.8% (active) |
| Cc1cccc(NC(=O)c2sc3nc4c(cc3c2N)CCC4)c1C | 6.68% (active) |
| COc1ccc(/C=C2\CCCC3=C2NC(C)=NC3c2ccc(OC)c(OC)c2)cc1OC (stereo not drawn) | -29.8% (active) |
| COc1cc(NS(C)(=O)=O)ccc1Nc1c2ccc([N+](=O)[O-])cc2nc2c(C)cccc12 | 25.3% |
| CC/C=C\C[C@H](O)C/C=C1/C(=O)C(Cl)=C[C@@H]1C/C=C\CCCC(=O)O | 47.6% |
| CCC(=O)Oc1cc(/C=C/C(=O)O[C@H]2C[C@H]3CN4CCc5c([nH]c6cc(OC)ccc56)[C@@H]4C[C@@H]3[C@@H](C(=O)OC)[C@@H]2OC)ccc1OC | 69.5% |
| Nc1ccccc1C#C/C=C\C#Cc1cccc(O)c1 | 81.2% |
| O=C(CSc1nc(-c2ccc(Cl)cc2)cn1-c1ccc(Cl)cc1)c1ccc(Br)cc1 | 81.7% |
| COC(=O)CCCCCN=Cc1c(O)c(O)c(C(C)C)c2cc(C)c(-c3c(C)cc4c(C(C)C)c(O)c(O)c(C=NCCCCCC(=O)OC)c4c3O)c(O)c12 | 13.6% |
| C=CCOc1cccc(/C=C/C(=O)c2sc(Nc3cccnc3)nc2C)c1 | 91.3% |
| CC(=O)Nc1nc(C(=O)N2N=C(C)/C(=C/c3cccs3)C2=O)cs1 | 104% |
| COc1cc(C2C=C(C)N=C3SC(C)=NN32)cc(OC)c1OC (stereo not drawn) | 96.3% |
| COc1cc(C2C=C(C)N=C3SC=CN32)cc(OC)c1OC (stereo not drawn) | 113% |
| CC/C=C\C/C=C\C[C@H]1C/C=C2/C(=O)C=C[C@H]2C/C=C\CCC(=O)O1 | -32.4% (active) |
| COc1ccc(C2=NN(c3ccc(S(N)(=O)=O)cc3)C(c3cn(-c4ccccc4)nc3-c3ccc(Cl)cc3)C2)cc1 (stereo not drawn) | 93.7% |
| O=C(CCCn1c2c(sc3ccccc32)c(=O)n2nnc(-c3ccccc3)c12)NCCc1cnc[nH]1 | -3.8% (active) |

| SMILES | growth |
| --- | --- |
| CCOC(=O)C1=C(CSC(=S)N(C2CCCCC2)C2CCCCC2)N(C)C(=O)NC1c1ccccc1 (stereo not drawn) | 60.6% |
| COc1cccc(-c2nc3sccn3c2-c2ccnc(NCCNS(=O)(=O)c3ccccc3)n2)c1 | 34.1% |
| COC(=O)c1ccc2nc(-c3cc4ccccc4n3C)n(CCCCOc3cc4c(cc3OC)C(=O)N3CCC[C@H]3C=N4)c2c1 | -39.4% (active) |
| CCn1cc(C(=O)O)c(=O)c2cc(F)c(N3CCN(S(=O)(=O)c4ccc(Cl)cc4Cl)CC3)cc21 | -59.8% (active) |
| CN(C)c1nc(N)c(N=O)c(N)n1 | 127% |
| COc1cc(C(=O)/C=C/c2cc(C(=O)c3cc(OC)c(OC)c(OC)c3)ccc2OC)ccc1N | -58.8% (active) |
| COc1ccc(C2CC(c3cccs3)=NN2c2ccc(S(=O)(=O)NC(=O)Nc3ccc(C)cc3)cc2)cc1 (stereo not drawn) | -54.6% (active) |
| COc1cccc(/C=C2\SC(N3CCN(c4ccccn4)CC3)=NC2=O)c1 | 119% |
| Nc1nc(N)c2nc(CNc3ccc(C(=O)CC(CCC(=O)O)C(=O)O)cc3)cnc2n1 (stereo not drawn) | 66% |
| Cc1ccc2nc(SCn3nnc4ccccc4c3=O)[nH]c2c1 | 75.9% |
| O=C1Nc2cc(Cl)ccc2Oc2cc(Oc3ccccc3)ccc21 | 45.2% |
| OC1CC2c3ccccc3C1c1ccccc12 (stereo not drawn) | 112% |
| N#Cc1ncc(-c2ccc(F)c(F)c2F)c(NC2CCCCCC2)n1 | 99.8% |
| CC(C)(C)c1ccc(S(=O)(=O)Oc2ccc3c4c(c(=O)oc3c2)CCCCC4)cc1 | 37.4% |
| CC(Cc1nnc(SCC(=O)Nc2ccc(I)cc2)n1N)c1ccccc1 (stereo not drawn) | 93.9% |
| CCN(Cc1ccc(CN(CC)C(=O)C(Cl)(Cl)Cl)cc1)C(=O)C(Cl)(Cl)Cl | 95.7% |
| NC(=O)NC(=O)/C=C/C(=O)OCCCl | 97.7% |
| CC(=O)OCC1OC(OCC2OC(OC(C)=O)C(OC(C)=O)C(OC(C)=O)C2OC(C)=O)C(OC(C)=O)C(OC(C)=O)C1OC(C)=O (stereo not drawn) | 107% |
| O=C1c2ccccc2C(=O)c2c1oc1oc3c(c(=O)c21)c(=O)n(-c1ccccc1)c1ccccc31 | 92.7% |
